Some test systems named below: HT29 colon; SNB-75 CNS; SNB-19 CNS; U251 CNS; PC-3 prostate; SK-MEL-5 melanoma; UACC-62 melanoma; LOX IMVI melanoma; SK-MEL-28 melanoma; SK-MEL-2 melanoma; SN12C renal; UO-31 renal; TK-10 renal; ACHN renal; CAKI-1 renal; A498 renal; CCRF-CEM leukemia; MOLT-4 leukemia; SR leukemia.
Assay in all cases: NCI-60 one-dose screen, 48 h (100 = growth as untreated, 0 = no growth, -100 = all killed)
What all share (settings): 10 µM

Each structure is given as a SMILES string. Compounds without any hit were thinned out: in the full panel of roughly 83,000, 20% have a hit.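 Cells were grown in 96-well plates and exposed to the test compound at a single concentration for 48 hours; results are reported as percent growth, with values below 10 considered active.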 Unmarked numbers belong to inactive results. Calls of active or inactive are those of the source.

For the compound `Clc1ccc(Nc2ccnc(NCCCNc3ccnc4cc(Cl)ccc34)n2)cc1`, the growth is -69.3% (active) in the test with HT29 colon; -89.2% (active) in the test on SNB-75 CNS; 4.15% (active) in the test with SNB-19 CNS; -93.2% (active) with U251 CNS; -27.5% (active) with PC-3 prostate; -100% (active) in the test with SK-MEL-5 melanoma. For the same compound, the growth with UACC-62 melanoma was -90.5% (active); in the test with LOX IMVI melanoma, -77.5% (active); in the test with SK-MEL-28 melanoma, -92.1% (active); with SK-MEL-2 melanoma, -91% (active); in the test on SN12C renal it was -51.6% (active); in the test on UO-31 renal, -46.2% (active). For the same compound, the growth in the test with TK-10 renal was -82.9% (active); with ACHN renal it was -93.9% (active); with CAKI-1 renal, -71.5% (active); in the test on A498 renal it was -4.52% (active); in the test with CCRF-CEM leukemia, -19.9% (active); in the test on MOLT-4 leukemia it was -31.5% (active). In the test on SR leukemia, the growth was -55.5% (active).
As for `O=C1/C(=C\c2ccc(Br)cc2)CN(C(=O)c2ccccc2F)C/C1=C\c1ccc(Br)cc1`, the growth is -47.4% (active) in the test on HT29 colon; 56.5% in the test with SNB-75 CNS; 54.3% in the test on SNB-19 CNS; -66.6% (active) with U251 CNS; 3.89% (active) in the test on PC-3 prostate; 30.4% in the test on SK-MEL-5 melanoma. In addition, the growth was -3.15% (active) with UACC-62 melanoma; -85.5% (active) in the test on LOX IMVI melanoma; 15.1% in the test with SK-MEL-28 melanoma; 66% in the test with SK-MEL-2 melanoma; 14.4% in the test on SN12C renal; -53.6% (active) with UO-31 renal. Also, the growth in the test on TK-10 renal was 55.2%; with ACHN renal it was 32.3%; in the test with CAKI-1 renal it was 7.2% (active); in the test with A498 renal, 74.9%; in the test on CCRF-CEM leukemia, -10.4% (active); in the test on MOLT-4 leukemia, 4.49% (active). Further, in the test with SR leukemia, the growth was -27.4% (active).
In the case of `CC(=O)N1C/C(=C/c2ccc(Cl)cc2)C(=O)/C(=C/c2ccc(Cl)cc2)C1`, the growth with HT29 colon was -62.2% (active); in the test with SNB-75 CNS, 30.1%; in the test on SNB-19 CNS, 15%; with U251 CNS, -76.8% (active); with PC-3 prostate, -42.4% (active); with SK-MEL-5 melanoma, -52.1% (active). For the same compound, the growth was -74.6% (active) with UACC-62 melanoma; -79.6% (active) in the test on LOX IMVI melanoma; -54.2% (active) in the test on SK-MEL-28 melanoma; -0.636% (active) in the test with SK-MEL-2 melanoma; -42.4% (active) in the test on SN12C renal; -88.8% (active) with UO-31 renal. For the same compound, the growth with TK-10 renal was -15.7% (active); with ACHN renal, -46.1% (active); with CAKI-1 renal, -15% (active); in the test on A498 renal, -5.57% (active); in the test with CCRF-CEM leukemia, -13.3% (active); in the test with MOLT-4 leukemia it was 0.236% (active). Besides, the growth in the test with SR leukemia is -15.1% (active).
Turning to `COc1cc(NC(=O)CCSc2nc3ccc(Cl)cc3c(=O)n2Cc2ccccc2)cc(OC)c1OC`, the growth with HT29 colon was 76.2%; in the test with SNB-75 CNS it was 36.6%; in the test with SNB-19 CNS, 92.1%; with U251 CNS, 70.2%; in the test on PC-3 prostate it was 43.4%; in the test with SK-MEL-5 melanoma it was 74.8%. Moreover, the growth with UACC-62 melanoma is 53.4%; in the test with LOX IMVI melanoma, 91.1%; in the test with SK-MEL-28 melanoma, 70.7%; in the test with SK-MEL-2 melanoma, 73.7%; in the test on SN12C renal it was 80%; in the test on UO-31 renal, 74.1%. Moreover, the growth with TK-10 renal is 109%; in the test with ACHN renal, 45.9%; in the test on CAKI-1 renal, 63.7%; with A498 renal, 33.5%; in the test with CCRF-CEM leukemia, 78.1%; in the test on MOLT-4 leukemia, 60.6%. Moreover, the growth in the test with SR leukemia was 66.5%.
Regarding `Nc1c(C(=O)Nc2ccccc2)sc2nc3c(cc12)C(O)CCC3` (stereo unspecified), the growth was 6.61% (active) in the test with HT29 colon; 36.6% with SNB-75 CNS; 58.6% in the test on SNB-19 CNS; 23.9% with U251 CNS; 31.8% in the test on PC-3 prostate; 42.4% in the test with SK-MEL-5 melanoma. Besides, the growth in the test with UACC-62 melanoma is 55.4%; with LOX IMVI melanoma, 47.5%; in the test with SK-MEL-28 melanoma it was 62.6%; in the test with SK-MEL-2 melanoma, 37.8%; in the test on SN12C renal it was 39.6%; in the test with UO-31 renal it was 49.4%. Further, the growth was 69.8% in the test on TK-10 renal; 48.2% in the test with ACHN renal; 41.4% in the test on CAKI-1 renal; -10.1% (active) in the test on A498 renal; 14.2% in the test with CCRF-CEM leukemia; 11.9% with MOLT-4 leukemia. Moreover, the growth in the test on SR leukemia was 7.36% (active).
Regarding `N=C(N)c1ccc(-c2ccc(-c3cccs3)o2)cc1`, the growth in the test with HT29 colon was -26.5% (active); with SNB-75 CNS it was 40.6%; in the test on SNB-19 CNS, 73.7%; in the test with U251 CNS, 12.4%; in the test with PC-3 prostate it was 50.5%; in the test on SK-MEL-5 melanoma, 44.6%. Further, the growth in the test on UACC-62 melanoma was 67.7%; in the test with LOX IMVI melanoma it was 12.2%; in the test on SK-MEL-28 melanoma, 47.6%; in the test on SK-MEL-2 melanoma it was -7.14% (active); in the test with SN12C renal, 54.5%; in the test with UO-31 renal, 65.9%. In addition, the growth with TK-10 renal was 96.5%; with ACHN renal it was 62.7%; in the test with CAKI-1 renal, 37.8%; with A498 renal it was 33.5%; with CCRF-CEM leukemia it was 19.9%; in the test on MOLT-4 leukemia, -2.16% (active). Also, the growth in the test on SR leukemia is -24.5% (active).
`c1ccc([I+]c2ccccc2)cc1`: the growth in the test with HT29 colon was 31.4%; with SNB-75 CNS, 63.6%; in the test with SNB-19 CNS it was 85.5%; in the test on U251 CNS, 70.9%; in the test with PC-3 prostate it was 69.8%; in the test on SK-MEL-5 melanoma it was 55.7%. Moreover, the growth in the test with UACC-62 melanoma is 106%; with LOX IMVI melanoma it was 43.1%; in the test with SK-MEL-28 melanoma, 87.4%; in the test with SK-MEL-2 melanoma, 55.3%; with SN12C renal it was 96.7%; in the test with UO-31 renal, 45.9%. Moreover, the growth with TK-10 renal is 56.6%; in the test on ACHN renal, 77.1%; in the test with CAKI-1 renal it was 37.3%; in the test on A498 renal it was 65%; with CCRF-CEM leukemia it was 51.5%; in the test on MOLT-4 leukemia, 62.9%.
As to `CC(=O)N(C)c1ccc(Nc2ccc(Nc3ccc(N(C)C(C)=O)cc3)c3c2C(=O)c2ccccc2C3=O)cc1`, the growth in the test on HT29 colon was 68.6%; with SNB-75 CNS, 73.9%; with SNB-19 CNS it was 88.4%; with U251 CNS, 77.3%; in the test with PC-3 prostate it was 38.3%; in the test with SK-MEL-5 melanoma it was 79%. For the same compound, the growth in the test with UACC-62 melanoma was 88.8%; in the test with LOX IMVI melanoma it was 55%; in the test on SK-MEL-28 melanoma, 106%; with SK-MEL-2 melanoma, 82.8%; in the test on SN12C renal, 71.4%; in the test on UO-31 renal, 25.9%. The growth in the test with TK-10 renal is 79%; in the test with ACHN renal, 64.3%; in the test with CAKI-1 renal it was 30.2%; in the test with A498 renal, 110%; with CCRF-CEM leukemia, 55.7%; with MOLT-4 leukemia, 56.8%. For the same compound, the growth with SR leukemia was 72.6%.

The values above are taken from PubChem BioAssay (NCI).
